Reference: PubChem BioAssay AID1159580 (chemical genetic matrix, 2015)
Out of some 5,500 compounds screened, about 2,000 (36%) were called active. About 18% were inconclusive and are not listed. No stated cut-off is given here; in the data, active means normalized growth mostly below about 0.91 (no sharp cut-off); inconclusive means no clear call, values can overlap the other calls; inactive means mostly above about 0.92. This is one part of the list.

Experiment: chemical genetic growth profiling, strain panel (AID 1159580);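 further: tested at 20 µM; growth read once vehicle control cultures reached saturation at 30 °C; 1 = growth at the plate median or of vehicle wells; lower values mean less growth of the strain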
Conditions: S. cerevisiae deletion strains, growth OD
[1] = locus YAR019C, strain CDC15, active compounds read low
[2] = locus YBL105C, strain PKC1, active compounds read low
[3] = locus YBR135W, strain CKS1, active compounds read low
[4] = locus YBR136W, strain MEC1, active compounds read low
[5] = locus YBR160W, strain CDC28, active compounds read low
[6] = locus YDL017W, strain CDC7, active compounds read low
[7] = locus YDL028C, strain MPS1, active compounds read low
[8] = locus YDL101C, strain DUN1, active compounds read low
[9] = locus YDL108W, strain KIN28, active compounds read low
[10] = locus YDL132W, strain cdc53, active compounds read low
[11] = locus YDL214C, strain PRR2, active compounds read low
[12] = locus YDR052C, strain DBF4, active compounds read low
[13] = locus YDR054C, strain cdc34, active compounds read low
[14] = locus YDR226W, strain ADK1, active compounds read low
[15] = locus YDR477W, strain SNF1, active compounds read low
[16] = locus YER123W, strain YCK3, active compounds read low
[17] = locus YER133W, strain GLC7, active compounds read low
[18] = locus YFL009W, strain cdc4, active compounds read low
[19] = locus YFL029C, strain CAK1, active compounds read low
[20] = locus YFR003C, strain YPI1, active compounds read low
[21] = locus YFR019W, strain FAB1, active compounds read low
[22] = locus YFR028C, strain CDC14, active compounds read low
[23] = locus YGR040W, strain KSS1, active compounds read low
[24] = locus YGR052W, strain FMP48, active compounds read low
[25] = locus YGR092W, strain DBF2, active compounds read low
[26] = locus YHR030C, strain SLT2, active compounds read low
[27] = locus YHR079C, strain IRE1, active compounds read low
[28] = locus YHR082C, strain KSP1, active compounds read low
[29] = locus YHR205W, strain SCH9, active compounds read low
[30] = locus YIL147C, strain SLN1, active compounds read low
[31] = locus YJL095W, strain BCK1, active compounds read low
[32] = locus YJL128C, strain PBS2, active compounds read low
[33] = locus YJL157C, strain FAR1, active compounds read low
[34] = locus YJR016C, strain ILV3, active compounds read low
[35] = locus YJR066W, strain TOR1 (second series), active compounds read low
[36] = locus YJR066W, strain TOR1, active compounds read low
[37] = locus YKL048C, strain ELM1, active compounds read low
[38] = locus YKL067W, strain YNK1, active compounds read low
[39] = locus YKL101W, strain HSL1, active compounds read low
[40] = locus YKL193C, strain SDS22, active compounds read low
[41] = locus YKL203C, strain TOR2, active compounds read low
[42] = locus YLR113W, strain HOG1, active compounds read low
[43] = locus YLR133W, strain CKI1, active compounds read low
[44] = locus YLR403W, strain SFP1, active compounds read low
[45] = locus YML070W, strain DAK1, active compounds read low
[46] = locus YMR001C, strain CDC5, active compounds read low
[47] = locus YMR205C, strain PFK2 (second series), active compounds read low
[48] = locus YMR277W, strain FCP1, active compounds read low
[49] = locus YNL006W, strain LST8, active compounds read low
[50] = locus YNL020C, strain ARK1, active compounds read low
[51] = locus YNL161W, strain CBK1, active compounds read low
[52] = locus YNL183C, strain NPR1, active compounds read low
[53] = locus YNL207W, strain RIO2, active compounds read low
[54] = locus YNL222W, strain SSU72, active compounds read low
[55] = locus YNL307C, strain MCK1 (second series), active compounds read low
[56] = locus YOL078W, strain AVO1, active compounds read low
[57] = locus YOL136C, strain PFK27, active compounds read low
[58] = locus YOR061W, strain CKA2, active compounds read low
[59] = locus YOR119C, strain RIO1, active compounds read low
[60] = locus YOR231W, strain MKK1, active compounds read low
[61] = locus YOR329C, strain SCD5, active compounds read low
[62] = locus YPL031C, strain PHO85, active compounds read low
[63] = locus YPL153C, strain RAD53, active compounds read low
[64] = locus YPL204W, strain HRR25, active compounds read low
[65] = locus YPL209C, strain IPL1, active compounds read low
[66] = locus YPL256C, strain CLN2, active compounds read low
[67] = locus YPR025C, strain CCL1, active compounds read low
[68] = locus YPR106W, strain ISR1, active compounds read low
[69] = locus YPR111W, strain DBF20, active compounds read low
[70] = strain NNK1, active compounds read low
[71] = strain TSCII, active compounds read low

Measured: normalized growth

COc1cc(NC(=S)NNS(=O)(=O)c2ccc(C)cc2)c(OC)cc1Cl
active: [42] 0.849
inactive: [1] 0.982 | [2] 0.974 | [3] 0.978 | [4] 0.971 | [5] 0.984 | [6] 0.984 | [7] 0.982 | [8] 0.976 | [9] 0.984 | [10] 0.974 | [11] 0.939 | [12] 0.986 | [13] 0.949 | [14] 0.974 | [15] 0.933 | [16] 0.921 | [17] 0.953 | [18] 0.982 | [19] 0.976 | [20] 0.985 | [21] 0.955 | [22] 0.968 | [23] 0.942 | [24] 1.06 | [25] 1.01 | [26] 0.858 | [27] 0.997 | [28] 1.02 | [29] 0.961 | [30] 0.986 | [31] 0.927 | [32] 0.966 | [33] 0.975 | [34] 0.977 | [35] 0.955 | [36] 0.97 | [37] 0.953 | [38] 0.94 | [39] 0.935 | [40] 0.97 | [41] 1 | [43] 0.947 | [44] 0.959 | [45] 0.942 | [46] 0.979 | [47] 0.947 | [48] 0.963 | [49] 0.986 | [50] 0.96 | [51] 0.984 | [52] 0.939 | [53] 0.981 | [54] 0.973 | [55] 0.941 | [56] 0.971 | [57] 0.929 | [58] 0.967 | [59] 1.05 | [60] 0.994 | [61] 0.984 | [62] 0.95 | [63] 0.95 | [64] 0.92 | [65] 0.972 | [66] 0.886 | [67] 0.972 | [68] 0.977 | [69] 0.951 | [70] 0.972 | [71] 0.98

COc1cc(NC(=S)N(C)C)c(OC)cc1Cl
inactive: [1] 0.984 | [2] 0.987 | [3] 0.996 | [4] 0.977 | [5] 0.991 | [6] 0.985 | [7] 0.987 | [8] 0.991 | [9] 0.996 | [10] 0.999 | [11] 0.984 | [12] 0.992 | [13] 0.983 | [14] 0.987 | [15] 0.979 | [16] 0.978 | [17] 0.99 | [18] 0.99 | [19] 0.983 | [20] 0.99 | [21] 0.971 | [22] 0.995 | [23] 0.974 | [24] 1.07 | [25] 0.992 | [26] 0.977 | [27] 0.984 | [28] 1.03 | [29] 0.963 | [30] 0.984 | [31] 0.982 | [32] 0.976 | [33] 0.997 | [34] 0.993 | [35] 0.967 | [36] 1 | [37] 0.991 | [38] 0.991 | [39] 0.971 | [40] 0.986 | [41] 1.03 | [42] 0.932 | [43] 0.987 | [44] 0.986 | [45] 0.974 | [46] 0.985 | [47] 0.988 | [48] 0.997 | [49] 0.984 | [50] 0.991 | [51] 0.982 | [52] 0.968 | [53] 0.987 | [54] 0.992 | [55] 1 | [56] 0.991 | [57] 0.984 | [58] 0.996 | [59] 1.01 | [60] 0.968 | [61] 0.984 | [62] 0.976 | [63] 0.97 | [64] 0.991 | [65] 0.988 | [66] 0.948 | [67] 0.999 | [68] 0.993 | [69] 0.996 | [70] 1 | [71] 0.989

COc1cc(NC(=S)NC(=O)c2ccccc2)c(OC)cc1Cl
inactive: [1] 0.985 | [2] 0.995 | [3] 0.99 | [4] 0.99 | [5] 0.997 | [6] 0.998 | [7] 0.988 | [8] 0.998 | [9] 0.981 | [10] 1 | [11] 0.962 | [12] 0.996 | [13] 0.994 | [14] 0.996 | [15] 0.973 | [16] 0.963 | [17] 0.986 | [18] 0.994 | [19] 0.98 | [20] 0.998 | [21] 0.974 | [22] 1 | [23] 0.963 | [24] 1.04 | [25] 0.989 | [26] 0.949 | [27] 0.979 | [28] 1 | [29] 0.9 | [30] 0.993 | [31] 0.961 | [32] 0.971 | [33] 0.989 | [34] 1 | [35] 0.951 | [36] 0.997 | [37] 0.981 | [38] 0.974 | [39] 0.939 | [40] 1 | [41] 1.05 | [42] 0.91 | [43] 0.968 | [44] 0.941 | [45] 0.957 | [46] 0.995 | [47] 0.977 | [48] 1 | [49] 0.991 | [50] 0.977 | [51] 1 | [52] 0.981 | [53] 1 | [54] 0.992 | [55] 0.968 | [56] 0.999 | [57] 0.968 | [58] 0.953 | [59] 0.983 | [60] 0.962 | [61] 0.996 | [62] 0.971 | [63] 0.966 | [64] 0.986 | [65] 0.995 | [66] 0.959 | [67] 0.998 | [68] 0.989 | [69] 0.986 | [70] 0.981 | [71] 1
